According to PubChem BioAssay:

Biological target: Fibroblast growth factor 2 (Homo sapiens) (UniProt P09038)
Experiment: basic fibroblast growth factor binding to printed compounds – biochemical, small-molecule microarray, 635/667 nm fluorescence, primary screen (AID 1133)
Details: FGF2, fluorescence 635/667, higher = more signal

Sequence of Fibroblast growth factor 2 (Homo sapiens) (P09038 whole entry, looked up): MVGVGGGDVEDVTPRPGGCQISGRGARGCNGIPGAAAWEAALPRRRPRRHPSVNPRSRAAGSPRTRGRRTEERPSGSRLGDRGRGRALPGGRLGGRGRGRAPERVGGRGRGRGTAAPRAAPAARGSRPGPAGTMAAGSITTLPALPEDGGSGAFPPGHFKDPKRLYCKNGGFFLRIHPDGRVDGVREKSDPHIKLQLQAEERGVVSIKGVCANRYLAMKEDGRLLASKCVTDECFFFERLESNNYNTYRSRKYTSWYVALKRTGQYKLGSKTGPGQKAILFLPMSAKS

SMILES | composite z-score
O=C1O[C@H](c2ccccc2)[C@H](c2ccccc2)N2[C@H]1[C@@H](C(=O)N1CCN(c3ncccn3)CC1)[C@]1(C(=O)Nc3ccccc31)[C@H]2c1ccc(OCCO)cc1 | 1.43
C=CCNC(=O)[C@@H]1[C@H]2C(=O)O[C@H](c3ccccc3)[C@H](c3ccccc3)N2[C@H](c2ccc(OCCO)cc2)[C@@]12C(=O)Nc1ccccc12 | 0.516
CC(C)C[C@@H]1NC(=O)[C@@H]2C[C@H](C(=O)NCCCCCC[N+](C)(C)C)[C@H](c3ccc(O)cc3)N2C1=O | 0.998
CCCC[C@H]1OB(O)C[C@H]2C1=C(C)C[C@H]1C(=O)N(Cc3ccccc3)C(=O)[C@H]12 | 1.26
COc1ccc(C#Cc2ccc3c(c2)[C@]2(C(=O)N3)[C@H](C(=O)NC[C@H](O)c3ccccc3)[C@H]3C(=O)O[C@H](c4ccccc4)[C@H](c4ccccc4)N3[C@@H]2c2ccc(OCCO)cc2)cc1 | 1.19
COCCOC(=O)N1C(=O)[C@@]2(c3cc(C#CCNC(N)=O)ccc31)[C@H](c1ccc(O)cc1)N1[C@H](c3ccccc3)[C@H](c3ccccc3)OC(=O)[C@H]1[C@@H]2C(=O)Nc1nc2ccccc2s1 | 1.2
COC(=O)[C@@]1(Cc2ccccc2)[C@H]2c3cc(C(=O)N4CCCC4)n(Cc4ccc(C)o4)c3C[C@H]2CN1C(=O)c1ccccc1 | -0.675
COc1cc2c(cc1OC)CN(C(=O)[C@@H]1[C@H]3C(=O)O[C@H](c4ccccc4)[C@H](c4ccccc4)N3[C@H](c3ccccc3OCCO)[C@@]13C(=O)Nc1ccc(C#CCNC(N)=O)cc13)CC2 | 0.748
COC(=O)[C@@]1(Cc2ccc(OC)cc2)[C@H]2c3cc(C(=O)N(C)C)n(Cc4c(OC)[nH]cc(C)c4=O)c3C[C@H]2CN1C(=O)c1ccccc1 | -0.123
COCCOC(=O)N1C(=O)[C@@]2(c3cc(C#CCCO)ccc31)[C@H](C(=O)NC[C@H](O)c1ccccc1)[C@H]1C(=O)O[C@H](c3ccccc3)[C@H](c3ccccc3)N1[C@@H]2c1ccc(O)cc1 | 0.837
COC(=O)[C@]1(Cc2ccccc2N=[N+]=[N-])N=C(c2ccc(OCCCO)cc2)O[C@@H]1c1ccccc1N=[N+]=[N-] | -0.0133
[N-]=[N+]=NCc1ccccc1[C@@H]1OC(c2ccc(OCCCO)cc2)=N[C@]1(Cc1ccccc1N=[N+]=[N-])C(=O)NCc1ccccc1 | 0.578
Cc1ccc(S[C@]2(C(=O)NC3CC3)CC(=O)N(C3CCCCC3)[C@@H]2c2ccc(CO)cc2I)cc1 | 0.341
CC(C)NC(=O)[C@@H]1c2ccccc2C(=O)N(Cc2ccccc2)[C@H]1c1ccc(CO)cc1 | 0.394
[N-]=[N+]=NCc1ccccc1[C@H]1OC(c2ccc(OCCCO)cc2)=N[C@@]1(CCS(=O)(=O)c1ccccc1)C(=O)N1CCOCC1 | 1.01
COc1cc(C(O)C2C=CC3C(=O)N(c4ccccc4)C(=O)C3N2Nc2ccc(C#N)cc2)cc(OC)c1OC (stereo unspecified) | 0.0977
O=C1C2C=CC(C(O)c3ccc(B(O)O)cc3)N(Nc3ccccc3)C2C(=O)N1c1ccccc1 (stereo unspecified) | -0.581
NCCCCCCNC(=O)[C@H]1C[C@H]2C(=O)NCC(=O)N2[C@H]1c1cccc(OCCO)c1 | 1.55

SMILES | composite z-score
COc1cccc(C(=O)O[C@H]2CC[C@]3(C)C4=C(CCC3C2(C)C)[C@]2(C)CC[C@H]([C@H](C)CCCC(C)C)[C@@]2(C)CC4)c1 (stereo partly specified) | 0.281
CCOC(=O)C[C@H]1[C@H](OC(=O)Cc2ccc3c(c2)OCO3)[C@@H](NC(=O)c2ccc(-c3ccccc3)cc2)c2cc(OCCCO)ccc2N1C(=O)c1ccccc1 | 0.685
O=C1OCCC=C[C@H]2OC34C=CCN(Cc5ccccc5)C(=O)[C@H]3N(CCCCCO)C(=O)[C@@H]4C12 (stereo partly specified) | -1.16
CS(=O)(=O)CCOC(=O)C1=CC(CCCO)=CC(c2cccs2)N(Cc2cc3c(cc2Br)OCO3)C=C1C(=O)OCCS(C)(=O)=O (stereo unspecified) | 0.564
O=C1O[C@@H](c2ccccc2)[C@@H](c2ccccc2)N2[C@@H](c3ccc(OCCO)cc3)[C@]3(C(=O)Nc4ccc(C#CC5=CCCCC5)cc43)[C@@H](C(=O)O)[C@H]12 | 0.34
C=CC[C@@]1(C(=O)NCC(O)CO)N=C(c2ccc(OCCCO)cc2)O[C@@H]1c1ccccc1N=[N+]=[N-] (stereo partly specified) | -0.0851
NC(=O)NCC#Cc1ccc2c(c1)[C@]1(C(=O)N2)[C@H](C(=O)NC[C@H](O)c2ccccc2)[C@H]2C(=O)O[C@H](c3ccccc3)[C@H](c3ccccc3)N2[C@@H]1c1ccc(O)cc1 | 1.21
CC(=O)NCCCC[C@@H]1NC(=O)[C@H]2C[C@@H](C(=O)NCCCCCC[N+](C)(C)C)[C@@H](c3cccc(OCCO)c3)N2C1=O | 1.9
COC(=O)[C@@]1(Cc2ccc(F)cc2)[C@H]2c3cc(C(=O)N(C)C)n(CCc4ccccn4)c3C[C@H]2CN1C(=O)c1ccccc1 | 0.0791
CN(C)CCCNC(=O)[C@@]1(Cc2ccccc2I)c2ccccc2C(=O)N(Cc2ccccc2C(F)(F)F)[C@H]1c1ccc(CO)cc1 | -1.16
NC(=O)NCC#Cc1ccc2c(c1)[C@]1(C(=O)N2)[C@H](C(=O)N2CCCCCCC2)[C@H]2C(=O)O[C@H](c3ccccc3)[C@H](c3ccccc3)N2[C@@H]1c1ccc(OCCO)cc1 | 0.649
O=C(O)[C@@]1(Cc2ccccc2)N=C(c2ccc(OCCCO)cc2)O[C@H]1c1ccccc1 | -0.686
CCOC(=O)C1=CCC(c2ccc([N+](=O)[O-])cc2)N(S(=O)(=O)c2ccc(C)cc2)C1 (stereo unspecified) | -0.277
COCCOC(=O)N1C(=O)[C@@]2(c3cc(C#CCCO)ccc31)[C@H](c1ccc(O)cc1)N1[C@H](c3ccccc3)[C@H](c3ccccc3)OC(=O)[C@H]1[C@@H]2C(N)=O | 0.347
COc1ccc(C(O)C2C=CC3C(=O)NC(=O)C3N2Nc2ccccn2)cc1OCc1ccccc1 (stereo unspecified) | -1.37
O=C1OCC=C[C@H]2OC34C=CCN(c5ccc6ccccc6c5)C(=O)[C@H]3N(CCCO)C(=O)[C@@H]4[C@@H]12 (stereo partly specified) | -0.989
CCC[C@@H]1C=C(C(=O)O)[C@H](c2ccc(C)cc2)N1S(=O)(=O)c1ccc(C)cc1 | -0.502
COC(=O)c1ccc(C23CC2(C(NP(=O)(c2ccccc2)c2ccccc2)c2ccccc2)C3)cc1 (stereo unspecified) | -0.575
